These results are taken from PubChem BioAssay.

As usually defined, the inhibition is the change of the read-out against control, counted positive when it falls.

Values without a mark were called inactive. For part of these data: Potency and affinity values are given separately. Activity calls are given as the source filed them. Unless noted, no rule for the calls is given here.

The nature of assay [1]: antimalarial activity against Dd2 strain (AID 2302;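 active = growth inhibition above 50% at the single 2 µM test dose, taken to imply half-maximal potency below 2 µM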;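 also: 0% = DMSO untreated growth and 100% = chloroquine plus artemisinin killed control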). The settings on record: P. falciparum Dd2 in RBCs, LDH growth readout, 72 h; at 2 µM; hits give high values.
A short description of assay [2]: HepG2 cytotoxicity, primary screen, cytotoxicity control for P. falciparum antimalarial project, cell-based, ATP luminescence (AID 2303;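 active = inhibition above 50%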;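 also: 0% = DMSO wells and 100% = digitonin-killed cells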). The settings on record: HepG2 viability, 24-48 h, at 10 µM, hits give high values.
In assay [3] the target is L-lactate dehydrogenase (Plasmodium falciparum (isolate CDC / Honduras)) (UniProt Q27743). The experiment in a line: PfLDH activity inhibition – cell lysate, 3D7 strain, counter-screen for P. falciparum growth inhibition project (AID 2304).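 Also: 0% = vehicle and 100% = reference inhibitor.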 The settings on record: P. falciparum 3D7 crude extract, LDH APAD/NBT absorbance; at 2 µM; hits give high values. (In general: A counterscreen serves to expose hits that act by an unwanted route or on another target.)
Chain of L-lactate dehydrogenase (Plasmodium falciparum (isolate CDC / Honduras)) (Q27743 whole entry, looked up): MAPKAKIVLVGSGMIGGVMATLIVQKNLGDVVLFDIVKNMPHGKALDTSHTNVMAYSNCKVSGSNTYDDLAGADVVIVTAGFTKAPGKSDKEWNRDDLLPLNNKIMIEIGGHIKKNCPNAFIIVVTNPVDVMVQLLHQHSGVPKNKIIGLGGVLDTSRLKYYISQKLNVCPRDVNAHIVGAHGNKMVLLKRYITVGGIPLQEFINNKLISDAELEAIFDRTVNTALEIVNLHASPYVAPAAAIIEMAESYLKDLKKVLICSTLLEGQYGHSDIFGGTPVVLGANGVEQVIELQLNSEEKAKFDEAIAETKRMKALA

Assay [4] can be described thus: inhibition of 3D7 malaria parasite growth – strain 3D7 (AID 2306).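 Also: 0% = DMSO wells and 100% = chloroquine plus artemisinin control wells.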 The conditions noted are these: P. falciparum 3D7 erythrocytic growth, LDH absorbance, 72 h; at 2 µM; hits give high values.
Assay [5] addresses Calcium-dependent protein kinase 1 (Plasmodium falciparum (isolate 3D7)) (UniProt P62344). In words: PfCDPK1 kinase inhibitors, biochemical, TCAMS library (AID 1159585; cut-off not given, nearly all actives have IC50 up to about 0.98 µM;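 also: inhibitors leave more ATP so luminescence rises with inhibition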). The conditions noted are these: recombinant PfCDPK1, Kinase-Glo ATP depletion luminescence. Background: Kinase-Glo reads ATP consumption through a luciferase reaction.
Assay [6] concerns the target Plasmodium falciparum protein kinase 6 (PK6, PF3D7_1337100) (UniProt Q8IDW1). The experiment in a line: PfPK6 kinase inhibitors, biochemical, TCAMS library (AID 1159586). The settings on record: recombinant PfPK6, Kinase-Glo ATP depletion luminescence.
Assay [7] has as its target Protein kinase 7 (PK7), Plasmodium falciparum 3D7 (PF3D7_0213400) (UniProt Q7YTF7). The experiment in a line: inhibition of Plasmodium PK7 catalytic activity – biochemical, TCAMS antimalarial set, Kinase-Glo luminescence (AID 1159587). The settings on record: recombinant PfPK7, Kinase-Glo ATP depletion luminescence.
Assay [8] has as its target Calcium-dependent protein kinase 4 (Plasmodium falciparum (isolate 3D7)) (UniProt Q8IBS5). The experiment in a line: PfCDPK4 kinase inhibitors, biochemical, TCAMS library (AID 1159588; cut-off not given, nearly all actives have IC50 up to about 0.91 µM). The settings on record: recombinant PfCDPK4, Kinase-Glo ATP depletion luminescence.

Chain of Calcium-dependent protein kinase 1 (Plasmodium falciparum (isolate 3D7)) (P62344 whole entry, looked up): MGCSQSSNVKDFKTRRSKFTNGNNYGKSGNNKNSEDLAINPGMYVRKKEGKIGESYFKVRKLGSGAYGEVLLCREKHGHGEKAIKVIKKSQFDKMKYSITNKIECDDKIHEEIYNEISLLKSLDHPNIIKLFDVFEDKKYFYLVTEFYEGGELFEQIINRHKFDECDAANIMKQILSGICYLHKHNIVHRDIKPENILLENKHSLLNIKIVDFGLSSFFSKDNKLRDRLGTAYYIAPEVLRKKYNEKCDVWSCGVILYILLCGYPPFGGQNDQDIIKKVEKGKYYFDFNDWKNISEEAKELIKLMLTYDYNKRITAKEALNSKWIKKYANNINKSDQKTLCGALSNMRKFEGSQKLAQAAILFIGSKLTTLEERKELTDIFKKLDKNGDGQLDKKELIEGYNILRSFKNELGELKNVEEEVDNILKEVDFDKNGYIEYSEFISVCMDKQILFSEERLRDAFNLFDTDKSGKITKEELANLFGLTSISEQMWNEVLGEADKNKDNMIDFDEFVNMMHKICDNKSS
Chain of Plasmodium falciparum protein kinase 6 (PK6, PF3D7_1337100) (Q8IDW1 1-305): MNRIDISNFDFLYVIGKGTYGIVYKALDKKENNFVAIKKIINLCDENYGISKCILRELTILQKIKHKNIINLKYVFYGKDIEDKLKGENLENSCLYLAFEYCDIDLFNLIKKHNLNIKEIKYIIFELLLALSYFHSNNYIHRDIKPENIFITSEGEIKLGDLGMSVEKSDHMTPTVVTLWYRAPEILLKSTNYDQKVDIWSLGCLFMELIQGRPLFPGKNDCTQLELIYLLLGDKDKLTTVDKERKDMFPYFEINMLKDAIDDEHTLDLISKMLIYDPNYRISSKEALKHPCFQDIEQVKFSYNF
Chain of Calcium-dependent protein kinase 4 (Plasmodium falciparum (isolate 3D7)) (Q8IBS5 whole entry, looked up): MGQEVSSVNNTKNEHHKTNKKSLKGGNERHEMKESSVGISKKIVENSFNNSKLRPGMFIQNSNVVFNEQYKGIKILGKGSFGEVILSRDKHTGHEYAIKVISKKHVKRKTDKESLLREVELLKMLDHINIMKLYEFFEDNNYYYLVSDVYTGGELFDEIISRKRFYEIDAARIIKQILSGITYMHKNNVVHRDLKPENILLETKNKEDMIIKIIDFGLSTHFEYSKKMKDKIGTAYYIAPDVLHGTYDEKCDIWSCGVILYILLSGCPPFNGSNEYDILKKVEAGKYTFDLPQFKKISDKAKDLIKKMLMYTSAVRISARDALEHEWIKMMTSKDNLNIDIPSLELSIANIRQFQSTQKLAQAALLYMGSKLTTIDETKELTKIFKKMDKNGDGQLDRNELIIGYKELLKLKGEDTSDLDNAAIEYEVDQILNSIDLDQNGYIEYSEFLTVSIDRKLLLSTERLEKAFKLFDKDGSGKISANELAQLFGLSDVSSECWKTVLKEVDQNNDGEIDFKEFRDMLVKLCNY
Chain of Protein kinase 7 (PK7), Plasmodium falciparum 3D7 (PF3D7_0213400) (Q7YTF7 1-343): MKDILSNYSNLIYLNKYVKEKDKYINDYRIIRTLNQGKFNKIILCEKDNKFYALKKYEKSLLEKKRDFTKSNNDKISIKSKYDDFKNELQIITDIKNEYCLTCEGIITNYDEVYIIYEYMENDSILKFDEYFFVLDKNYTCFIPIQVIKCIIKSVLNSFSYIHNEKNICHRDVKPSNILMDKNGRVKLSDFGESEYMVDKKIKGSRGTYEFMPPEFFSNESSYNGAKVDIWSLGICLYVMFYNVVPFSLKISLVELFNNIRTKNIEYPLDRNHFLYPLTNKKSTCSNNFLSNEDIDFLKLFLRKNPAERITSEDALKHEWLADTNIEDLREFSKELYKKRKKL

In the case of `Cn1nc(C(F)(F)F)c(-c2ccc(F)cc2)c1NC(=O)Nc1ccc(F)cc1F`, the growth inhibition is 98% (active) in assay [1] and 100% (active) in assay [4]. In addition, the inhibition in assay [2] is 11%; in assay [3] it was -2%. Further, the result in assay [5], in assay [6], in assay [7] and in assay [8] was inactive.

Regarding `CC(C)[C@H]1C(=O)N(S(C)(=O)=O)[C@H]2CCN(C(=O)c3ccc(CN4CCCCC4)c([N+](=O)[O-])c3)[C@H]12`, the growth inhibition in assay [1] and in assay [4] was 100% (active) throughout. The inhibition was 10% in assay [2] and 3% in assay [3]. The result in assay [5], in assay [6], in assay [7] and in assay [8] was inactive.

For the compound `CN(C)c1ccc(CN2CCC(NC(=O)c3ccc(-c4ccccc4F)s3)CC2)cc1`, the growth inhibition in assay [1] was 27%; in assay [4] it was 86% (active). The inhibition was 41% in assay [2] and -3% in assay [3]. Besides, the result in assay [5], in assay [6], in assay [7] and in assay [8] was inactive.

On to `Cc1cc(Nc2ccccc2)nc(NCCOc2ccccc2)n1`, for which the growth inhibition in assay [1] was 48%; in assay [4] it was 100% (active). The inhibition was -5% in assay [2] and -1% in assay [3]. Besides, the outcome in assay [5], in assay [6], in assay [7] and in assay [8] was inactive.

Take `CCCc1cc(NCC)nc(Nc2ccc(F)cc2)n1`: the growth inhibition in assay [1] was 36%; in assay [4], 86% (active). Also, the results for the inhibition in assay [2] and in assay [3] were 16% and -1%, respectively. For the same compound, the result in assay [5], in assay [6], in assay [7] and in assay [8] was inactive.

As for `CC1Cc2ccccc2N1S(=O)(=O)c1cc(OCC(F)(F)F)ccc1OCC(F)(F)F` (centres undefined), the growth inhibition was 95% (active) in assay [1] and 96% (active) in assay [4]. Further, the inhibition in assay [2] was 10%; in assay [3] it was 0%. In addition, the outcome in assay [5], in assay [6], in assay [7] and in assay [8] was inactive.

In the case of `Cc1cc(Cl)ccc1NC(=O)NCCCCCN1CCC(c2c[nH]c3ccccc23)CC1`, the growth inhibition was 8% in assay [1] and 91% (active) in assay [4]. Also, the values for the inhibition in assay [2] and in assay [3] were 59% (active) and 0%, respectively. The outcome in assay [5], in assay [6], in assay [7] and in assay [8] was inactive.

Regarding `CN1N=C2c3ccccc3CCC2C1c1ccc(C#N)cc1` (centres undefined), the growth inhibition in assay [1] was 85% (active); in assay [4] it was 95% (active). Moreover, the inhibition in assay [2] was -9%; in assay [3] it was 2%. Also, the result in assay [5], in assay [6], in assay [7] and in assay [8] was inactive.

For `O=C(COc1ccccc1Cl)N1CCc2cc3nccc(N4CCN5CCC[C@H]5C4)c3cc21`, the growth inhibition is 99% (active) in assay [1] and 91% (active) in assay [4]. The inhibition in assay [2] was 4%; in assay [3] it was -1%. Further, the result in assay [5], in assay [6], in assay [7] and in assay [8] was inactive.

As to `CCNc1cc(C(=O)N[C@@H](Cc2ccccc2)[C@H](O)CNC2CCC(F)(F)CC2)c(F)c(N2CCCCS2(=O)=O)c1`, the growth inhibition was 97% (active) in assay [1] and 100% (active) in assay [4]. Also, the inhibition in assay [2] was -5%; in assay [3] it was -1%. The outcome in assay [5], in assay [6], in assay [7] and in assay [8] was inactive.

As for `CN(C)Cc1cccc(-c2ccc(Nc3nccc(NCC(O)c4ccccc4)n3)cc2)c1` (centres undefined), the growth inhibition in assay [1] was 77% (active); in assay [4] it was 100% (active). For the same compound, the inhibition in assay [2] was 75% (active); in assay [3], 1%. Further, the result in assay [5], in assay [6], in assay [7] and in assay [8] was inactive.

Take `COc1cccc2c(NN=Cc3cccc(Cl)c3)cc(C)nc12`: the growth inhibition in assay [1] is 75% (active); in assay [4] it was 101% (active). In addition, the inhibition is 3% in assay [2] and 2% in assay [3]. Also, the outcome in assay [5], in assay [6], in assay [7] and in assay [8] was inactive.

For the compound `COc1c(F)ccc2ncc(Cl)c(CCN3CCC(NCc4ccc5c(n4)NC(=O)CS5)CC3)c12`, the figures for the growth inhibition in assay [1] and in assay [4] were 29% and 98% (active), respectively. Further, the inhibition in assay [2] was 30%; in assay [3] it was 2%. For the same compound, the result in assay [5], in assay [6], in assay [7] and in assay [8] was inactive.

With `COCC(C)n1c(SCC(=O)Nc2cc(C(F)(F)F)ccc2Cl)nc2ccccc2c1=O` (centres undefined), the growth inhibition in assay [1] was 96% (active); in assay [4] it was 97% (active). Moreover, the inhibition in assay [2] is 3%; in assay [3] it was 6%. The outcome in assay [5], in assay [6], in assay [7] and in assay [8] was inactive.

`CN(Cc1cccc(C#N)c1)C1CCN(c2cc(NC(=O)c3cccc(F)c3)ccn2)CC1`: the growth inhibition in assay [1] was 15%; in assay [4], 98% (active). The inhibition in assay [2] was -1%; in assay [3], -3%. In addition, the result in assay [5], in assay [6], in assay [7] and in assay [8] was inactive.

Take `CN(C)c1ccc(CN2CCC(CNC(=O)c3cc(-c4ccccc4F)cs3)C2)cc1` (centres undefined): the growth inhibition is 33% in assay [1] and 101% (active) in assay [4]. The inhibition was 35% in assay [2] and 2% in assay [3]. In addition, the outcome in assay [5], in assay [6], in assay [7] and in assay [8] was inactive.

As for `CCOC(=O)NC1=NC(C)(C)N(OCCCOc2cc(Cl)c(Cl)cc2Cl)C(NC(=O)OCC)=N1`, the growth inhibition was 97% (active) in assay [1] and 91% (active) in assay [4]. For the same compound, the inhibition in assay [2] was 63% (active); in assay [3], 5%. In addition, the result in assay [5], in assay [6], in assay [7] and in assay [8] was inactive.

As for `CC(C)Cn1cc(C2CCN(CCN3CCC(CNC(=O)c4ccc(-c5ccc(C(F)(F)F)cc5)cc4)CC3)CC2)c2ccccc21`, the growth inhibition in assay [1] is 87% (active); in assay [4], 101% (active). Besides, the inhibition in assay [2] is 100% (active); in assay [3] it was 0%. Besides, the result in assay [5], in assay [6], in assay [7] and in assay [8] was inactive.
